Experimental data taken from PubChem BioAssay AID485346 (Sanford-Burnham Center for Chemical Genomics, 2010).
Out of some 330,000 compounds screened, about 10,000 (3%) were called active.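 Rule for the calls: active = inhibition of at least 50% at 8 µM in the primary screen; inactive = the rest.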 The full list was thinned out, with actives kept by preference.

What follows are compounds tested against Protein Mdm4 (Homo sapiens) + E3 ubiquitin-protein ligase Mdm2 (Homo sapiens) (UniProt O15151+Q00987) (assay: disruptors of Mdm2/MdmX RING complex – cell-based, luminescence, split luciferase, SaOS-2, uHTS, primary screen (AID 485346)). Conditions: SaOS-2 split-luciferase Mdm2/MdmX complementation, at 8 µM, hits give high values.
Chain of Protein Mdm4 (Homo sapiens) + E3 ubiquitin-protein ligase Mdm2 (Homo sapiens) (O15151 whole entry, looked up): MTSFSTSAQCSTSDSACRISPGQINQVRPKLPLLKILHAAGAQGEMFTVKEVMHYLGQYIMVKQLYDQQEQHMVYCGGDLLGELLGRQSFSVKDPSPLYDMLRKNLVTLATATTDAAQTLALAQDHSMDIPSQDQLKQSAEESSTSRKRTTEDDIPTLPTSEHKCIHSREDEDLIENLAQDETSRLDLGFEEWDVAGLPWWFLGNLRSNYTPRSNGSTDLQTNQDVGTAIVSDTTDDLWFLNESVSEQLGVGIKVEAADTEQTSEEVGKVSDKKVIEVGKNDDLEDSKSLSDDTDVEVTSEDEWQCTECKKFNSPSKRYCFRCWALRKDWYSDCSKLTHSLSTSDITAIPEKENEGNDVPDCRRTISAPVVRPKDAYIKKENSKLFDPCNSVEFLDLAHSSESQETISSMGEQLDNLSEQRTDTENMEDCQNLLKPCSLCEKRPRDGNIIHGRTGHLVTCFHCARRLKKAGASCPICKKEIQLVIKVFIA
Chain of Protein Mdm4 (Homo sapiens) + E3 ubiquitin-protein ligase Mdm2 (Homo sapiens) (Q00987 whole entry, looked up): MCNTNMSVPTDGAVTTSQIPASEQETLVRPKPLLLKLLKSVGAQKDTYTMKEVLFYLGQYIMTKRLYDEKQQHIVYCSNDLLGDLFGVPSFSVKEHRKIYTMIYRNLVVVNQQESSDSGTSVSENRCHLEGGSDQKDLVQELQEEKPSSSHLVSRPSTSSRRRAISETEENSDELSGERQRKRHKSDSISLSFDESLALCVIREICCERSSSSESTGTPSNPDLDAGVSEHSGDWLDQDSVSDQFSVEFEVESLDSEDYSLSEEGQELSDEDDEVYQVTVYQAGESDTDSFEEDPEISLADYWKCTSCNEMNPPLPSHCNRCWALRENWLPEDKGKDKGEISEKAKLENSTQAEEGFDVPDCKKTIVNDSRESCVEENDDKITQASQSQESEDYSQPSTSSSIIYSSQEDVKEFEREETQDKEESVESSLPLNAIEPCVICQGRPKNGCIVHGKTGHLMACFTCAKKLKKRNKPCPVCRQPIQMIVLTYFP

Row | SMILES | inhibition
1 | Cc1cc(C(=O)NNC(=O)c2ccccc2O)c(C)o1 | 30% (inactive)
2 | COc1cc(/C=N/NC(=O)Cc2ccccc2)cc(OC)c1OC | 4.45% (inactive)
3 | COc1ccc(Cl)cc1NC(=O)CN(C)Cc1ccc(OC)c(OC)c1 | 29.4% (inactive)
4 | Cc1cc2oc3ccc(NCCC4CCCN4C)cc3c(=O)c2cc1C (stereo not drawn) | 90% (active)
5 | O=c1c2cc(Br)ccc2nc(-c2cccc(Cl)c2)n1O | 40.4% (inactive)
6 | O=C(CSc1nnc(CNC(=O)c2ccc(F)cc2)o1)Nc1ccc2c(c1)OCO2 | 5.86% (inactive)
7 | CC(OC(=O)CCCOc1ccccc1)C(=O)Nc1ccc(Cl)cn1 (stereo not drawn) | 17.5% (inactive)
8 | CCOC(=O)/C=c1\s/c(=C\c2ccccc2OC)c(=O)n1CC(=O)N1CCOCC1 | 11.5% (inactive)
9 | Cc1ccc(NC(=O)/C(=C/c2ccc([N+](=O)[O-])cc2)NC(=O)c2ccccc2)cc1 | 17.1% (inactive)
10 | CCOc1ccc(/C=C2\SC(=S)N(NC(=O)c3ccncc3)C2=O)cc1OC | -7.45% (inactive)
11 | N#CC1=C(N)OC2=C(C(=O)CCC2)C1C1CC=CCC1 (stereo not drawn) | -10% (inactive)
12 | CCc1ccc(CN(C)C(C)C(=O)Nc2ccc(S(=O)(=O)N3CCCC3)cc2)cc1 (stereo not drawn) | 20.1% (inactive)
13 | CN(C)CCn1c(=S)[nH]c2ccc(Cl)cc2c1=O | 8.17% (inactive)
14 | CC(Nc1nc(C(F)(F)F)nc2ccccc12)c1cccs1 (stereo not drawn) | 69.6% (active)
15 | Cn1c(CC(=O)NNC(=O)c2ccccc2F)nc2ccccc21 | 8.1% (inactive)
16 | N=c1c2c(-c3ccccc3)c(-c3ccccc3)n(Cc3ccccc3)c2ncn1CCCO | 57.2% (active)
17 | O=C(Nc1ccc(Cl)cc1)Nc1nnc(/C=C/c2ccccc2)s1 | 84.4% (active)
18 | COc1ccc(CCOC2OC(CO)C(OC(=O)/C=C/c3ccc(O)c(OC)c3)C(O[C@H]3O[C@@H](C)[C@H](O)[C@@H](O)[C@H]3O)C2O)cc1O (stereo partly drawn) | -29.1% (inactive)
19 | Cc1ccc(Cc2cnc(NC(=O)/C(C#N)=C/c3ccc(-c4cccc([N+](=O)[O-])c4)o3)s2)cc1 | 97.9% (active)
20 | COc1cc(OC)c(S(=O)(=O)Nc2ccccc2C(=O)O)cc1S(=O)(=O)Nc1ccccc1C(=O)O | 13.2% (inactive)
21 | CCOc1ccc(NS(=O)(=O)c2ccc(C(=O)NCC(c3ccccc3OC)N3CCCC3)cc2)cc1 (stereo not drawn) | 38.1% (inactive)
22 | O=C(NC(=O)N1CCSCC1)c1c(Cl)cccc1Cl | -31.4% (inactive)

Row | SMILES | inhibition
23 | Nc1nnc2c(C(F)(F)F)nc3ccccc3n12 | -2.03% (inactive)
24 | CC(Sc1ccccc1F)C(=O)Nc1cccc(S(=O)(=O)N2CCOCC2)c1 (stereo not drawn) | 8.39% (inactive)
25 | CCOc1ccc(S(=O)(=O)Nc2cccc(C(=O)NCC3(N4CCCCC4)CCCCC3)c2)cc1 | 66.6% (active)
26 | CN(C)/C=C(/C(=O)c1ccccc1Cl)S(C)(=O)=O | -2.89% (inactive)
27 | CCOc1ccc(N/C=C/C(=O)c2ccccc2)cc1 | -143% (inactive)
28 | Cc1cc(O)cc(O)c1C(=O)Cc1cnn(-c2ccccc2)c1 | -9.6% (inactive)
29 | COCCCNc1nc2c(-c3cccc(C)c3)nnn2c2ccc(Cl)cc12 | 55.3% (active)
30 | CCC1(C)NC(=O)N(CC(=O)N2CCN(c3cccc(Cl)c3)CC2)C1=O (stereo not drawn) | 13.3% (inactive)
31 | COc1ccc(C(=O)NC2CCCc3c2cnn3-c2cccc(C)c2C)c(OC)n1 (stereo not drawn) | 97.7% (active)
32 | COc1ccc(C2(CNC(=O)Cc3ccc(OC)c(OC)c3)CCCC2)cc1 | 10.1% (inactive)
33 | Cc1cc(NS(=O)(=O)c2ccc(NC(=O)c3cccc(OC(F)F)c3)cc2)nc(C)n1 | -4.83% (inactive)
34 | Cc1ccc(S(=O)(=O)Nc2ccc3ncccc3c2)cc1 | 19.7% (inactive)
35 | Cc1ccc(-c2nc(-c3ccncc3)no2)c(C)c1 | -116% (inactive)
36 | COc1ccccc1NC(=O)CCC(=O)N1CC(C)Oc2ccc(C)cc21 (stereo not drawn) | 13.9% (inactive)
37 | CC(C)c1cc(C(=O)O)n[nH]1 | 5.75% (inactive)
38 | CCCCC1(C(=O)OCC)NC(c2ccc(O)cc2)C2C(=O)N(c3ccccc3)C(=O)C21 (stereo not drawn) | 4.63% (inactive)
39 | COc1ccc(C(=O)C2CCCN(Cc3cccn3-c3ccccn3)C2)c(C)c1 (stereo not drawn) | 46.4% (inactive)
40 | O=C(CCc1ccccc1Cl)Nc1ccc(S(=O)(=O)Nc2nccs2)cc1 | 7.38% (inactive)
41 | CC(Nc1nc(N2CCOCC2)nc2ccccc12)c1ccccc1 (stereo not drawn) | -0.119% (inactive)
42 | COc1cc(CC(=O)N/N=C/c2ccccc2)c([N+](=O)[O-])cc1OC | 10.3% (inactive)
43 | CCOc1cc(C(=O)N2CCc3cc(OC)c(OC)cc3C2)ccc1OC(F)F | 51% (active)
44 | COc1ccccc1N(CC(=O)N/N=C(\C)c1ccccc1O)S(=O)(=O)c1ccc(C)cc1 | 52.3% (active)

Row | SMILES | inhibition
45 | C=CCn1c(=S)[nH]c2scc(-c3ccco3)c2c1=O | -19.1% (inactive)
46 | CC(=O)OCCC(C)C | 9.67% (inactive)
47 | CC(C)[C@@H]1COC(c2cccc(C3=N[C@H](C(C)C)CO3)c2)=N1 | -13.9% (inactive)
48 | Cc1cc(NC(=O)CSc2nc3cc(Cl)ccc3c(=O)n2Cc2ccco2)no1 | 40.1% (inactive)
49 | COc1cc(NS(=O)(=O)c2ccc(NC(=O)c3ccc(S(=O)(=O)N4CCCCC4)cc3)cc2)ncn1 | 13.5% (inactive)
50 | Cc1ccc2[nH]c(=O)c(CC(=O)O)c(-c3ccccc3)c2c1 | 22% (inactive)
51 | COc1cc2cc(C(=O)N/N=C/c3cccc(OC)c3OC)[nH]c2cc1OC | -21.6% (inactive)
52 | O=C1[C@H]2[C@@H](c3ccc(F)cc3)N3C(=O)N(c4ccc(C(F)(F)F)cc4)C(=O)[C@@]3(Cc3ccccc3)[C@H]2C(=O)N1C1CCCCC1 | 95.3% (active)
53 | O=C(CNS(=O)(=O)c1ccc2c(c1)OCCCO2)N1CCN(c2ccc(F)cc2)CC1 | 7.54% (inactive)
54 | Cc1c(C(=O)NCCN2CCOCC2)sc2nc(-c3ccc(F)cc3)cn12 | 7.76% (inactive)
55 | COc1cc2c(cc1OC)CN(C(=O)c1ccc(S(=O)(=O)N3CCCCCC3)cc1)CC2 | 11% (inactive)
56 | CC(C)C[C@@H](CO)N1CCN(Cc2ccc(O)cc2)CCC1=O | -30.6% (inactive)
57 | COc1cccc(-c2cccc(NC(=O)C3CCN(C4CCC4)CC3)c2)c1 | -1.08% (inactive)
58 | CC12CCC(C(=O)N(NC(=O)c3ccccc3O)C1=O)C2(C)C (stereo not drawn) | 61.1% (active)
59 | C[C@@H](O)c1nc2ccccc2n1N | -21.5% (inactive)
60 | Cc1ccc(S(=O)(=O)NCC(=O)N(CC(=O)NC2CCCCC2)Cc2ccco2)cc1 | -4.29% (inactive)
61 | Cc1cccc(Nc2nc3c(S(=O)(=O)c4ccccc4)nnn3c3ccccc23)c1C | 77.7% (active)
62 | CCO[C@H]1OC(C(=O)O)=C[C@@H](C2CCCCC2)[C@@H]1CCCO | -5.58% (inactive)
63 | CCNS(=O)(=O)c1ccc(NC(=O)Nc2cccc(C(F)(F)F)c2)cc1 | 52.6% (active)
64 | C=CCn1c(=S)[nH]c2nc3c(cc2c1=O)COC(C)(C)C3 | -32.6% (inactive)
65 | CC(C)c1ccc(Cc2nnc(NCCCO)[nH]c2=O)cc1 | -3.05% (inactive)
66 | N#CCC(=O)N/N=C/c1cn(Cc2ccc3ccccc3c2)c2ccccc12 | 67.9% (active)

Row | SMILES | inhibition
67 | COc1ccc(C(C)=O)cc1CSc1nc2nc(C)cc(C)n2n1 | -8.43% (inactive)
68 | O=c1[nH]c(/C=C/c2cccc(Br)c2)nc2ccccc12 | 48.2% (inactive)
69 | COc1cc2[nH]c(=S)n(CCN3CCCCC3C)c(=O)c2cc1OC (stereo not drawn) | 39.9% (inactive)
70 | CCn1c(O)c(N=NC(=O)c2cccc(S(=O)(=O)N3CCCCC3)c2)c2ccccc21 | 51% (active)
71 | CC(C)(C)Cc1nnc(NC(=O)c2cc(-c3ccccc3)nc3ccccc23)s1 | -22% (inactive)
72 | Cc1ccc(C(C)C)cc1OCC(=O)Nc1ccccc1N1CCCC1 | 28.7% (inactive)
73 | CN(C)S(=O)(=O)c1ccc(N2CCCC2)c(C(=O)Nc2ccc(Br)cc2F)c1 | 16.4% (inactive)
74 | CC(C)Oc1ccc(S(=O)(=O)N2CCOCC2)cc1NC(=O)C1CCCC1 | -52.3% (inactive)
75 | Cc1cc(C)nc(N/N=C/c2c(C)oc3ccccc23)n1 | 33.3% (inactive)
76 | COc1ccc(C2=NN(c3nc4ccccc4s3)C(=O)C2)cc1 | 1.88% (inactive)
77 | C=C1CCC(N(O)c2cc(C)on2)C(=C)CCC2C1CC2(C)C (stereo not drawn) | -8.29% (inactive)
78 | COc1ccc(CS(=O)/C(Cl)=C(/Cl)C(=O)Nc2ccc(OC)nc2)cc1 (stereo not drawn) | 97.2% (active)
79 | COc1cc(OC)cc(C(=O)OCC(=O)Nc2sccc2C(N)=O)c1 | -6.16% (inactive)
80 | COc1ccc(CCNC(=S)N2CCN(S(=O)(=O)c3ccc(F)cc3)CC2)cc1 | 27.9% (inactive)
81 | CN1CCN(C2Cc3ccc(Cl)cc3Sc3ccc(F)cc32)CC1 (stereo not drawn) | 54.3% (active)
82 | CCCCN(CCCC)CCC(O)c1cc2c(Cl)cc(Cl)cc2c2cc(C(F)(F)F)ccc12 (stereo not drawn) | 60.8% (active)
83 | CN(C(=O)c1cccc(NC(=O)Cc2ccc([N+](=O)[O-])cc2)c1)C1CCC1 | 15.3% (inactive)
84 | COc1ccc(Oc2cn[nH]c2-c2ccc(OC)cc2O)cc1 | 14.4% (inactive)
85 | COc1cc(OC)c2ccc(=O)oc2c1C(CCN1CCN(c2ccccc2)CC1)c1ccc2c(c1)OCO2 (stereo not drawn) | 42.4% (inactive)
86 | O=c1[nH]c(/C=C\c2cccc(C(F)(F)F)c2)nc(O)c1[N+](=O)[O-] | -7.22% (inactive)
87 | CN1CCN(c2ccccc2NC(=O)COc2ccc(C3CCCCC3)cc2)CC1 | 51.3% (active)
88 | Cc1ccc(CN2CCN(/N=C/c3cccnc3)CC2)c(C)c1 | -1.63% (inactive)
